KB-V1 cytotox – KB-V1 MDR subline cytotoxicity. Potency, µM (doses to about 46.1 µM), actives largely listed as cytotoxic. KB-V1 MDR cells viability, CellTiter-Glo, 72 h. 3.4% of 400,000 active; also: % is scaled to controls: 0 for no effect and ±100 for the full control effect; nearly all actives have a fitted effect of over 60% in size
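Cytotoxicity toward P-gp-expressing KB-V1 cells was determined as loss of CellTiter-Glo luminescence after 72 h at 37 degrees C. Compounds were tested in quantitative HTS format across a concentration range, with curves fitted to normalized data.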
MCF10A rereplic – inducers of DNA re-replication in MCF 10A breast cells; MCF 10A DNA re-replication, Hoechst nuclear intensity, 48 h; Potency, µM (titrated, usually from 46.1 µM), for the others: at the top dose activity, positive = re-replication, usual class: activators; 2.9% of 350,000 active; also: % of control where 0% means no effect; nearly all actives have a fitted effect of over 50% in size
SW480 rerep – inducers of DNA re-replication in SW480 colon cancer cells. SW480 DNA re-replication, Hoechst DNA content imaging, 48 h. AID 624297. 1.8% of 340,000 active. Potency, µM (top dose mostly 46.1 µM), inactives show at the highest dose re-replication activation, most hits filed as activators; also: % of control where 0% means no effect; nearly all actives have a fitted effect of over 55% in size
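Per well, 250 cells were exposed to pinned compound for 48 hr. Nuclear DNA was visualised with Hoechst (40 min, 37 C) and total object intensity recorded by fluorescence scanning.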
HT1080NT lethal – kills 2HG-producing HT-1080-NT fibrosarcoma cells; HT-1080-NT fibrosarcoma viability, CellTiter-Glo ATP luminescence, 48 h; Potency, µM (titrated, usually from 46.1 µM), without a hit: at the highest dose activity, negative = less viability, most hits filed as cytotoxic; 1.6% of 360,000 active; AID 686970;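 also: NT is the 2HG producing partner of a matched IDH1 knockdown line; 0% = DMSO-treated cells and -100% = media-only wells without cells; nearly all actives have a fitted effect of over 55% in size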
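Toxicity toward the 2HG-producing NT line was scored as %Activity, normalised to DMSO and no-cell wells, from CellTiter-Glo luminescence after 48 hours' treatment.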
KB-3-1 cytotox – KB-3-1 parental cell cytotoxicity | Potency, µM (top dose mostly 46.1 µM), actives largely listed as cytotoxic | 1.4% of 400,000 active | KB-3-1 viability, CellTiter-Glo ATP luminescence, 72 h; also: % is scaled to controls: 0 for no effect and ±100 for the full control effect; nearly all actives have a fitted effect of over 60% in size
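Parental KB-3-1 adenocarcinoma cells in phenol-red-free DMEM with 10% FBS were pin-treated with compounds at several concentrations, incubated 72 h at 37 °C, and viability read by CellTiter-Glo luminescence; concentration-effect curves were fitted after normalization.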
HT1080 IDH1KD tx – toxicity to HT-1080 IDH1 knockdown cells (counter line) | HT-1080 IDH1 knockdown viability, ATP luminescence, 48 h | Potency, µM (highest dose often 46.1 µM), inactives show top-dose activity, negative = toxicity, hits mostly cytotoxic | 2% of 360,000 active | AID 686971;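 also: 0% = DMSO wells and -100% = cell-free medium wells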
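Using the IDH1-knockdown HT-1080 line run in the same batch and compound series as the NT line, viability after 48 h at 37 °C was determined by CellTiter-Glo luminescence and expressed as % activity.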
Numbers without * were called inactive; i = inactive; ? = inconclusive; nt = no result shown; [ ] = another dose, or the depositor's remark. Only some compounds are listed: those with a hit (about 7.9% of all), similar ones and a draw of the others. Calls follow the shape of the dose curve; as a rule, active = well fitted curve in the direction sought with a large enough effect; inconclusive = small, poorly fitted or top-dose-only effect, or another doubt; inactive = no such curve, though single readings can be large; an effect the other way counts as inactive or inconclusive. Potency is read from the fitted curve at half-maximal effect.

SMILES | KB-V1 cytotox | MCF10A rereplic | SW480 rerep | HT1080NT lethal | KB-3-1 cytotox | HT1080 IDH1KD tx
Cc1ccc(OCC(=O)N/N=C/c2cn(C)c3ccccc23)cc1 | i | ? | -20.8% | 3.4% | i | 0.0%
Cc1c(C(=O)NCc2ccc(F)cc2)c(-c2ccccc2)nn1-c1ccccc1 | i | ? | -2.7%[9.22 µM] | -2.6% | i | -20.0%
CCCN1C(=O)c2cccc3c(N4CCCCC4)ccc(c23)C1=O | ? | 3.66µM* | nt | 2.6% | i | 7.1%
Cc1[nH]nc2c1C1(CCC(c3ccccc3)CC1)C(C#N)=C(N)O2 (stereo not given) | i | -9.5% | -1.2% | -13.7% | i | -26.0%
Nc1nc2ccccc2cc1C(=O)NCc1ccc(-c2ccccc2)cc1 | 2.59µM* | nt | nt | ? | 2.31µM* | 1.3µM*
CCOC(=O)N1CCN(C(c2ccnc3ccccc23)c2nnnn2-c2ccc3c(c2)OCCO3)CC1 (stereo not given) | 18.4µM* | nt | nt | ? | ? | ?
c1ccc(-n2nnnc2NCCCN2CCOCC2)cc1 | i | -14.4% | -3.1% | 9.2% | i | 5.4%
CCCCCCCCn1c(=O)c(C(=O)OC)c(N)c2ccccc21 | ? | 20.6µM* | -12.4% | 20.6µM* | ? | 16.4µM*
Cc1ccc(C)c(NC(=S)NCc2ccc3[nH]c4c(c3c2)CCCC4)c1 | ? | ? | ? | ? | ? | -19.8%
Fc1cccc(CNC2CCN(CCc3ccccc3)CC2)c1 | i | 16.4% | ? | 0.0% | i | -4.0%
COC(=O)c1sc(NC(=O)c2ccc([N+](=O)[O-])o2)c(C#N)c1C | i | 2.91µM* | 3.26µM* | -0.1% | ? | -3.4%
C=CCn1c(CCNC(=O)c2cccs2)nnc1SCC(=O)c1ccc(Cl)cc1 | i | 25.9µM* | ? | ? | i | ?
COC(=O)C1=C(NC(=O)c2ccccc2[N+](=O)[O-])CCS1 | i | 1.0% | -6.1% | 10.3% | i | 11.4%
O=C(CSc1ncnc2c1oc1ccccc12)NCC1CCCO1 (stereo not given) | i | -3.0% | -9.7% | 4.2% | i | 1.3%
CCCN(CCC)CCCNC(=O)c1cc2c(-c3ccc(OC)c(OC)c3)nn(C)c2s1 | ? | 18.4µM* | ? | ? | i | 20.6µM*
COc1ccc(N2CCN(C(=O)CN(Cc3ccccc3)S(C)(=O)=O)CC2)cc1 | i | -7.5% | -4.4% | 3.3% | i | 3.8%
Clc1ccc(SCCCCN2CCNCC2)cc1 | i | 2.91µM* | ? | ? | i | ?
CCOC(=O)C1CCCN(CC(=O)c2ccc(F)cc2)C1 (stereo not given) | i | 1.7% | -12.1% | 17.0% | i | 23.4%
Cn1nnc(NC(=S)NC(=O)c2ccc(-c3ccc(Br)cc3)o2)n1 | i | -11.8% | -1.0% | -19.9% | i | -21.9%
CSc1ccc(S(=O)(=O)Nc2ccc3c4c(cccc24)CC3)cc1 | 14.6µM* | ? | ? | ? | 18.4µM* | ?
CCc1c(C)sc(NC(=O)c2cc(CC(C)C)on2)c1C#N | i | 11.5% | -9.6% | 7.7% | i | 1.3%
CCc1nn2cc(C(=O)c3cc(C)ccc3O)cnc2c1-c1ccc(F)cc1 | ? | 18.4µM* | -1.4% | 4.2% | i | 6.2%
COc1cc(-c2noc(C3CCCN(C(=O)c4c(F)cccc4F)C3)n2)cc(OC)c1OC (stereo not given) | i | 23.6% | 0.3% | 1.5% | i | 1.1%
Cc1cc(N2CCN(C)CC2)nc2ccc(NC(=O)CCC(=O)N3CCN(c4ccc([N+](=O)[O-])cc4)CC3)cc12 | i | 18.4µM* | ? | 20.6µM* | i | 16.4µM*
COc1ccccc1-c1n[nH]nc1C1=CC(=O)C[C@H](c2ccc(F)cc2)C1 | i | nt | nt | -3.0% | i | -6.3%
SMILES | KB-V1 cytotox | MCF10A rereplic | SW480 rerep | HT1080NT lethal | KB-3-1 cytotox | HT1080 IDH1KD tx
CCCCCCCCCCCCCCCC[N+](C)(C)CCl | i | 24.7% | 20.6µM* | -10.7% | ? | -29.9%
c1cn(CCCNc2ncnc3nc[nH]c23)cn1 | i | -2.5% | -1.6% | 4.4% | i | 0.7%
Fc1ccccc1C1=NC(c2ccc(C(F)(F)F)cc2)=Nc2ccccc2N1 | i | nt | nt | nt | i | nt
Cc1ccc(-n2ncc3c(Nc4cccc(C)c4)ncnc32)cc1 | i | nt | nt | nt | i | nt
COC(=O)c1c(NC(=O)Cc2ccccc2)sc2c1CCN(C(C)C)C2 | i | 12.8% | 1.4% | -14.6% | i | -5.2%
c1ccc(C2=NNC(=NCc3ccc4c(c3)OCO4)SC2)cc1 | 23.1µM* | 16.0% | 7.8% | -0.5% | i | 1.7%
O=Cc1cn(-c2ccccc2)nc1-c1cc2cc(O)ccc2oc1=O | i | -8.6% | 27.0% | 8.9% | i | 1.5%
Oc1c(C(Nc2ccccn2)c2ccccn2)ccc2cccnc12 (stereo not given) | 5.8µM* | ? | ? | ? | 14.6µM* | 8.2µM*
C=CCN(C(=O)CSC1=NC(=O)CN1C(C)=O)c1nc(C)c(-c2ccccc2)s1 | i | 11.6µM* | -109.5% | ? | i | ?
Cc1cc(C)nc(SCC(=O)N/N=C/c2cccnc2)n1 | i | 16.7% | -5.0% | 17.9% | i | 13.1%
O=C(COc1ccccc1-c1ccccc1)N/N=C/c1ccncc1 | ? | 21.3% | -1.0% | -17.5% | i | -16.6%
COc1cc(-c2cc3nc(NCc4cccc(Cl)c4)ccn3n2)cc(OC)c1OC | ? | nt | nt | 16.4µM* | ? | 9.2µM*
CC(=O)c1cccc(NC(=O)CSc2nnc(-c3ccc(S(=O)(=O)N4CCCC4)cc3)o2)c1 | i | 4.1% | -6.3% | 0.3% | i | 1.5%
Cc1ccc(C(NC(=O)C2CCN(CCOc3ccc(Cl)cc3)CC2)c2ccccn2)cc1 (stereo not given) | i | nt | nt | ? | i | ?
CN(C)C(=O)COC(=O)c1cccnc1Nc1ccccc1F | 16.4µM* | 15.4% | -3.4% | 9.5% | i | 10.6%
CC(=O)c1cc(-c2ccc(F)cc2)n(CC(=O)NC(C)c2ccccc2)c1C (stereo not given) | i | nt | nt | nt | i | nt
O=C(CCS(=O)(=O)c1ccc(Cl)cc1)Nc1nnc(-c2cccs2)o1 | i | ? | 1.64µM* | -28.2% | i | -16.7%
N#Cc1cc2c(nc1SCC(=O)O)CCCC2 | i | -3.1% | 3.6% | 2.2% | i | 1.3%
O=C(Cc1ccc(-c2ccccc2)cc1)NCc1cccnc1 | ? | 11.6µM* | 23.1µM* | ? | 14.6µM* | 8.2µM*

Source: PubChem (National Center for Advancing Translational Sciences (NCATS))
